# Screening data: PubChem, several laboratories
# Most compounds without a hit are left out; they make up all but 4.3% or so of the library.
# KKLEB cytotox: counter-screen for CF NF-kB inhibitors: cytotoxicity. KKLEB CF airway cells viability, ATPlite luminescence, overnight; active compounds read low; cells stimulated with P. aeruginosa culture filtrate. activity change (cytotoxicity), % at 5 µM. actives 0.36% (n = 360,000);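 active = corrected activity change at or below -50% at 5 µM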
# TRPM1 prom inh: inhibitors of MITF-driven TRPM1 promoter in melanoma cells; SK-MEL-5 TRPM1 promoter luciferase, 24 h; inhibition, % at 12.5 µM; actives 0.83% (n = 330,000); AID 488899;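 active = mean inhibition across replicates of 60% or more, whatever share of single replicates reaches that level; inconclusive = some that reach 60%, reason not given; inactive = mean inhibition across replicates below 60%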
# HIF-2a block: inhibitors of HIF-2a; 786-0 RCC cells HIF-2a reporter, luciferase luminescence, overnight; inhibition, % at 18.8 µM; actives 0.72% (n = 360,000);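 active = inhibition of the luminescence signal of 40% or more relative to plate controls, in a single-dose primary screen at 18.75 µM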
# CHOP inh: inhibitors of CHOP induction in ER stress response; inhibition, % at 10 µM; actives 3.8% (n = 220,000); CHO-K1 CHOP-promoter luciferase, tunicamycin-induced, 15-18 h;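 active = compounds that reduced the stress-induced luciferase reporter signal by more than about 70% of percent inhibition, limit read from the data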;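 note: 0% = tunicamycin plus vehicle and 100% = wells without tunicamycin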
# Peg3 promoter: inhibitors of Peg3 promoter. inhibition, % at 20 µM. actives 1.7% (n = 360,000). HeLa PEG-Prom luciferase reporter, luminescence, overnight;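 active = inhibition of at least 50% at 20 µM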
# CF NFkB block: cystic fibrosis NF-kB activation inhibition; KKLEB NF-kB-GFP reporter, PAF-induced, GFP fluorescence overnight; inhibition, % at 5 µM; actives 0.86% (n = 360,000); AID 588850;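 active = at least 50% inhibition at 5 µM, scaled per plate between neutral and stimulator controls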;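 note: PAF is a Pseudomonas aeruginosa culture filtrate used as stimulus; plate controls were PAF-stimulated DMSO wells for no effect and unstimulated DMSO wells for full effect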
# Active calls of the source: *; u = inconclusive; x = no result shown.
SMILES,KKLEB cytotox,TRPM1 prom inh,HIF-2a block,CHOP inh,Peg3 promoter,CF NFkB block
CCOc1cccc(C(=O)Nc2ccc(S(=O)(=O)Nc3cc(C)on3)cc2)c1,9.3,6.5,11.4,x,20.4,13.5
O=C(NCCCN1CCOCC1)c1[nH]c(C(F)(F)F)nc1-c1ccccc1,-13.4,x,14.3,x,1.7,2.4
CCOC(=O)c1cc2sc(C)cc2n1CC(=O)Nc1cccc(C)c1C,0.8,5.5,10.4,73.5*,23.6,-18.8
Cc1cccc(OCC(=O)N/N=C/CC(C)c2ccccc2)c1C (stereo unspecified),-9.9,-11.8,4.1,77.5*,16.9,-0.7
Cc1cc(S(=O)(=O)ON2C(=O)c3ccccc3C2=O)ccc1F,-8.2,43.5,34.2,x,61.3*,7.6
COc1cccc(-c2nc(C(=O)NCC3CCCO3)cc3c2[nH]c2ccccc23)c1 (stereo unspecified),3.7,-2.9,-9.8,x,55.7*,-43.8
Cc1ccc(C(=O)c2cc([N+](=O)[O-])ccc2N2CCOCC2)cc1,-18.2,-9.1,6.6,-30.3,51.9*,29.9
Cc1ccc([C@H]2C(C(=O)O)=CC[C@@H](c3ccc4c(c3)OCO4)N2S(=O)(=O)c2ccc(C)cc2)cc1,11.1,3.5,19.4,x,7.6,-2.2
CCOC(=O)c1sc(NC(=O)CSc2nnnn2-c2ccccc2)nc1C,-3.8,-7.4,17.5,84.8*,22.6,31.7
Cc1ccccc1Oc1cc(NC(=O)CCCn2nc(C)c([N+](=O)[O-])c2C)cc([N+](=O)[O-])c1,-12.5,-2.4,8.0,91.3*,33.9,8.0
Cc1cc(NC(=O)CCSc2nc(-c3ccco3)cc(C(F)(F)F)n2)no1,14.0,-6.0,6.8,-0.1,6.2,-0.9
CNC1=C(N(C(C)=O)c2ccc(Br)cc2)C(=O)c2ccccc2C1=O,-62.5*,106.8*,60.2*,-12.8,101.6*,75.6*
COc1ccc(NC(=O)N(C)[C@H]2C[C@H]3c4[nH]c5ccc(-c6ccc7c(c6)OCO7)cc5c4CCN3C[C@H]2[C@H](C)O)cc1,-2.4,x,-10.6,x,54.6*,10.3
O=C(NCc1ccccc1Cl)c1ccc(S(=O)(=O)N2CCCC2)cc1,-10.6,-1.2,16.0,x,51.5*,8.8
COc1ccc(CC(=O)Nc2cc(S(=O)(=O)N3CCOCC3)ccc2N2CCOCC2)cc1OC,-6.8,-1.7,3.8,x,5.5,0.0
Cc1cnn(-c2cc(N/N=C/c3ccccc3Cl)ncn2)c1,-9.1,-2.9,9.9,-4.9,1.5,24.1
COc1ccc(OC)c(NC(=O)CN(c2ccc(C(C)C)cc2)S(=O)(=O)c2c(C)noc2C)c1,-0.5,16.1,23.1,55.0,39.5,0.3
Cc1ccc(C)c(NC(=O)Cn2nc(-c3ccccc3)nc2-c2ccccc2)c1,-18.0,-4.6,1.6,86.8*,-4.4,4.9
Cc1ccc(NS(=O)(=O)c2ccc(NC(=O)CSc3ccc(Cl)cc3)cc2)c(C)c1,2.4,6.1,24.6,70.3*,17.8,-1.2
CC1CCN(S(=O)(=O)c2ccc(NC(=O)Cc3ccccc3)cc2)CC1,4.3,-11.6,17.9,85.2*,18.8,-0.8
Cc1cccn2c(=O)c3cc(C(=O)NC4CCCCC4)c(=N)n(Cc4ccccc4)c3nc12,-12.3,23.8,5.8,x,54.2*,26.9
COC(=O)c1ccc(NC(=O)COc2ccc(S(=O)(=O)NC(C)(C)C)cc2)cc1,-2.8,2.2,2.1,-14.2,-0.3,4.2
O=CNc1cc(-c2cccc(O)c2)cn2c(-c3ccc(F)cc3)cnc12,-21.5,x,-97.2,x,23.8,7.5
Cc1ccc(-n2nc3c(N4CCC(C(=O)NCCc5ccco5)CC4)nnc(C)c3c2C)cc1,-10.9,46.9,17.1,x,30.0,3.5
Cc1ccc(OC(=O)CCC(=O)Nc2ccc(C(N)=O)cc2)cc1,9.1,7.1,12.1,x,-2.3,-2.8
Cc1sc(/C=C2\C(=O)ON=C2c2ccccc2)cc1Br,x,x,x,88.3*,x,x
C=CCn1c(-c2ccccc2)ccc(C#N)c1=O,-17.8,-1.2,-0.1,91.4*,7.1,4.2
CCC(=O)NC1=C(Cl)C(=O)C(NC(=O)CC)=C(Cl)C1=O,-2.1,23.2,95.7*,86.7*,80.6*,37.3
CN1C(=O)/C(=C\c2ccccc2F)Sc2ccc(C(=O)NC3CCN(Cc4ccccc4)CC3)cc21,-18.0,29.1,16.6,x,58.3*,26.6
